# Data taken from PubChem BioAssay.
# The source made the active and inactive calls. Cut-off read from the data, not from the text of the source, unless noted: active = inhibition above about 80%; inactive = the rest.
# Assays:
# [1] = growth inhibition, single agent or in combination, cell-based, chromothripsis tumors, cisplatin or BGB combos (AID 1671449); settings: LFS_MB_P medulloblastoma cells;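 note: cells exposed for 96 hours; 0% = vehicle DMSO and 100% = killing by high DMSO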
# [2] = growth inhibition, single agent and combos, cell-based, chromothripsis tumors, cisplatin or BGB combos (AID 1671450); settings: HDN33 neuroblastoma cells, stronger effect = higher value;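 note: cells exposed to compound for four days; 0% = vehicle DMSO and 100% = cell killing by high DMSO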
# [3] = growth inhibition, single agents and combos, ICB984, cell-based, cisplatin or BGB combos, synergistic combos for chromothripsis tumors (AID 1671451; call rule not given here;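 note: cells exposed for 96 hours before readout; 0% = vehicle DMSO and 100% = killing by high DMSO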); settings: ICB984 medulloblastoma cells, drug combinations, stronger effect = higher value
# [4] = growth inhibition, single agents and combos, LFS_MB_1R, cell-based, cisplatin or BGB combos, synergistic combos for chromothripsis tumors (AID 1671452); settings: LFS_MB_1R medulloblastoma cells, stronger effect = higher value;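 note: cells exposed for 96 hours before readout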
# [5] = growth inhibition, single agents and combos, HTB85, cell-based, BGB or cisplatin IC20 combos, synergistic combos for chromothripsis tumors (AID 1671453); settings: HTB85 osteosarcoma cells, drug combinations, stronger effect = higher value;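 note: cells exposed for 96 hours before readout; 0% = vehicle DMSO and 100% = high DMSO killing control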
# [6] = growth inhibition, single agents and combos, CRL2098, cell-based, BGB or cisplatin IC20 combos, synergistic combos for chromothripsis tumors (AID 1671454); settings: CRL2098 osteosarcoma cells, drug combinations, stronger effect = higher value;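 note: cells exposed for 96 h before readout; 0% = vehicle DMSO and 100% = killing by high DMSO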
# [7] = growth inhibition, single agents and combos, HD-MB03, cell-based, BGB or cisplatin IC20 combos, synergistic combos for chromothripsis tumors (AID 1671455; in the data active = inhibition above about 83%;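 note: 0% = vehicle DMSO and 100% = high DMSO as cytotoxic control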); settings: HD-MB03 medulloblastoma cells, stronger effect = higher value
# [8] = growth inhibition, single agents and combos, UWB1.289, cell-based, BGB or cisplatin combos, synergistic combos for chromothripsis tumors (AID 1671456); settings: UWB1.289 ovarian carcinoma cells, stronger effect = higher value;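 note: cells exposed to compound for four days; 0% = vehicle DMSO and 100% = killing by high DMSO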
# [9] = growth inhibition, single agents and combos, LFS_MB_2R, cell-based, cisplatin combos, synergistic combos for chromothripsis tumors (AID 1671457); settings: LFS_MB_2R medulloblastoma cells, stronger effect = higher value;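 note: cells exposed to compound for four days before readout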
# [10] = growth inhibition, MDA-MB-436, cell-based, BGB or cisplatin combos, synergistic combos for chromothripsis tumors (AID 1671458; call rule not given here;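 note: cells exposed for 96 hours; 0% = vehicle DMSO and 100% = killing by high DMSO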); settings: MDA-MB-436 breast carcinoma growth inhibition, drug combinations, stronger effect = higher value
# [11] = UWB1.289_BRCA1 ovarian cancer growth, cell-based, BGB or cisplatin combinations (AID 1671459); settings: UWB1.289 BRCA1 ovarian carcinoma, drug combinations, stronger effect = higher value
# [12] = drug combination toxicity in non-malignant astrocytes – cell-based, BGB or cisplatin IC20 combos, cytotoxicity control for chromothriptic childhood tumor combination screen (AID 1671460); settings: Human astrocytes, viability inhibition, drug combinations, at 0.5 µM, stronger effect = higher value;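 note: cells exposed to compounds for 96 hours before viability readout; 0% = vehicle and 100% = killing control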
# [13] = BT084 cell growth, single and combined drugs, ICGC_MB145, cisplatin and BGB IC40 combos (AID 1671461); settings: BT084 medulloblastoma cells, drug combinations, stronger effect = higher value;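 note: cells exposed to drugs for 96 hours; 0% = vehicle DMSO and 100% = high DMSO full killing control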
# [14] = RCMB18 cell growth, single agent and combined, cisplatin and BGB IC40 combos (AID 1671462); settings: RCMB18 medulloblastoma cells, stronger effect = higher value;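 note: cells exposed to compound for four days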
# [15] = CRL1545 cell growth, single agent and combined, cisplatin and BGB IC20 combos (AID 1671464); settings: CRL1545 osteosarcoma cells, stronger effect = higher value;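 note: cells exposed to compound for 96 hours before readout; 0% = vehicle DMSO and 100% = high DMSO killing control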
# [16] = at 0.5 µM, stronger effect = higher value
# [17] = measured here: combination with BGB IC20, at 0.005 µM
# [18] = measured here: combination with BGB IC40, at 0.005 µM
# [19] = measured here: combination with BGB IC40, at 0.05 µM
# [20] = measured here: combination with cisplatin, at 0.5 µM, stronger effect = higher value
# [21] = measured here: combination with cisplatin, at 5 µM, stronger effect = higher value
# [22] = measured here: with BGB IC20 combination, at 0.5 µM
# [23] = measured here: with cisplatin IC20 combination, at 0.5 µM
# [24] = measured here: 5 uM single agent, at 5 µM
# [25] = measured here: combination with cisplatin, at 0.5 µM
# [26] = measured here: combination with cisplatin, at 5 µM
# [27] = measured here: with BGB IC20, at 0.5 µM
# [28] = measured here: with BGB IC20, at 5 µM
# [29] = measured here: with cisplatin IC20, at 0.5 µM
# [30] = measured here: with cisplatin IC20, at 5 µM
# [31] = measured here: combination with BGB at IC20, at 0.5 µM
# [32] = measured here: combination with cisplatin at IC20, at 0.5 µM
# [33] = measured here: combo with BGB at IC20, at 0.5 µM
# [34] = measured here: combo with cisplatin at IC20, at 0.5 µM
# [35] = measured here: inhibition with BGB combination, at 0.05 µM
# [36] = measured here: inhibition with cisplatin combination, at 0.05 µM
# [37] = measured here: BGB combination, at 0.5 µM
# [38] = measured here: BGB combination, at 5 µM
# [39] = measured here: cisplatin combination, at 0.5 µM
# [40] = measured here: cisplatin combination, at 5 µM
# [41] = BGB combination, concentration series, at 5 µM
# [42] = cisplatin combination, concentration series, at 5 µM
# [43] = measured here: combo with BGB IC20
# [44] = measured here: combo with cisplatin IC20
# [45] = cisplatin combination, at 0.5 µM
# [46] = measured here: BGB IC40 combination 0.05 uM, at 0.05 µM
# [47] = measured here: BGB IC40 combination, at 0.05 µM
compound,measurement,setting,value
C[C@H](NC(=O)c1ccccc1N=Cc1c(O)ccc2ccccc12)c1ccccc1,inhibition,[1]; [16],-32.5% (inactive)
same,inhibition,[1]; [17],-24.4%
same,inhibition,[1]; [18],-29.4%
same,inhibition,[1]; [19],-11%
same,inhibition,[1]; [20],-57.7%
same,inhibition,[1]; [21],-10%
same,inhibition,"[2]; BGB combo, at 5 µM",-7.69%
same,inhibition,[2]; at 0.5 µM,1.7% (inactive)
same,inhibition,"[2]; cisplatin combo, at 5 µM",-4.45%
same,inhibition,[2]; [22],-2.8%
same,inhibition,[2]; [23],-1.48%
same,inhibition,"[2]; single agent, at 5 µM",7.54%
same,inhibition,"[3]; BGB IC20 combo, at 0.005 µM",1.67%
same,inhibition,"[3]; BGB IC40 combo, at 0.005 µM",-1.06%
same,inhibition,"[3]; BGB IC40 combo, at 0.05 µM",7.65%
same,inhibition,[3]; at 0.5 µM,-7.38% (inactive)
same,inhibition,"[3]; cisplatin combo, at 0.05 µM",3.01%
same,inhibition,"[3]; cisplatin combo, at 0.5 µM",-7.71%
same,inhibition,"[3]; cisplatin combo, at 5 µM",-12.4%
same,inhibition,[3]; [24],5.4%
same,inhibition,[4]; at 0.5 µM,-6.38% (inactive)
same,inhibition,[4]; [19],-9.7%
same,inhibition,[4]; [25],-2.62%
same,inhibition,[4]; [26],12.2%
same,inhibition,[5]; at 0.5 µM,1.08% (inactive)
same,inhibition,[5]; [27],5.46%
same,inhibition,[5]; [28],7.19%
same,inhibition,[5]; [29],-9.86%
same,inhibition,[5]; [30],-2.37%
same,inhibition,"[5]; single agent, at 5 µM",12.6%
same,inhibition,[6]; at 0.5 µM,5.5% (inactive)
same,inhibition,[6]; [31],-35.4%
same,inhibition,[6]; [32],58.3%
same,inhibition,[7]; at 0.5 µM,6.83% (inactive)
same,inhibition,[7]; [33],11.2%
same,inhibition,[7]; [34],5.12%
same,inhibition,[8]; at 0.5 µM,17.4% (inactive)
same,inhibition,[8]; [35],3.84%
same,inhibition,[8]; [36],5.13%
same,inhibition,[9]; at 0.5 µM,-0.99% (inactive)
same,inhibition,[9]; [25],5.16%
same,inhibition,[9]; [26],4.48%
same,inhibition,[10]; at 0.5 µM,-1.91% (inactive)
same,inhibition,[10]; [37],-7.38%
same,inhibition,[10]; [38],-1.84%
same,inhibition,[10]; [39],-10.5%
same,inhibition,[10]; [40],-4.49%
same,inhibition,[11]; [41],-2.68%
same,inhibition,[11]; at 0.5 µM,1.55% (inactive)
same,inhibition,[11]; [42],4.86%
same,inhibition,[12],3.33% (inactive)
same,inhibition,[12]; [43],4.85%
same,inhibition,[12]; [44],-2.44%
same,inhibition,[13]; at 0.5 µM,-3.76% (inactive)
same,inhibition,[13]; [45],0.659%
same,inhibition,"[13]; cisplatin combination, at 5 µM",-186%
same,inhibition,[13]; [46],5.69%
same,inhibition,"[13]; single agent, at 5 µM",-0.461%
same,inhibition,[14]; at 0.5 µM,-3.35% (inactive)
same,inhibition,"[14]; cisplatin combo, at 5 µM",-10.8%
same,inhibition,[14]; [47],-9.58%
same,inhibition,[14]; [25],-13.6%
same,inhibition,"[14]; single agent, at 5 µM",3.49%
same,inhibition,[15]; at 0.5 µM,-10.6% (inactive)
same,inhibition,[15]; [22],-16.9%
same,inhibition,[15]; [23],-9.19%
same,inhibition,"[15]; single agent, at 0.05 µM",-20.9%
same,inhibition,"[15]; single agent, at 5 µM",-71%
CC(C)C(=O)SCCCCCCC(=O)Nc1nc(-c2ccccc2)cs1,inhibition,[1]; [16],-25.8% (inactive)
same,inhibition,[1]; [17],-14.6%
same,inhibition,[1]; [18],-57.5%
same,inhibition,[1]; [19],-33.9%
same,inhibition,[1]; [20],-38.9%
same,inhibition,[1]; [21],85.2%
same,inhibition,"[2]; BGB combo, at 5 µM",48.9%
same,inhibition,[2]; at 0.5 µM,6.91% (inactive)
same,inhibition,"[2]; cisplatin combo, at 5 µM",45.1%
same,inhibition,[2]; [22],1.56%
same,inhibition,[2]; [23],14.6%
same,inhibition,"[2]; single agent, at 5 µM",57.6%
same,inhibition,"[3]; BGB IC20 combo, at 0.005 µM",16.1%
same,inhibition,"[3]; BGB IC40 combo, at 0.005 µM",-25.2%
same,inhibition,"[3]; BGB IC40 combo, at 0.05 µM",31.3%
same,inhibition,[3]; at 0.5 µM,-31.1% (inactive)
same,inhibition,"[3]; cisplatin combo, at 0.05 µM",28%
same,inhibition,"[3]; cisplatin combo, at 0.5 µM",-33.4%
same,inhibition,"[3]; cisplatin combo, at 5 µM",-7.7%
same,inhibition,[3]; [24],4.47%
same,inhibition,[4]; at 0.5 µM,-22% (inactive)
same,inhibition,[4]; [19],-72.1%
same,inhibition,[4]; [25],-44.8%
same,inhibition,[4]; [26],68.5%
same,inhibition,[5]; at 0.5 µM,-4.36% (inactive)
same,inhibition,[5]; [27],2.11%
same,inhibition,[5]; [28],19%
same,inhibition,[5]; [29],-21.4%
same,inhibition,[5]; [30],38.3%
same,inhibition,"[5]; single agent, at 5 µM",22.2%
same,inhibition,[6]; at 0.5 µM,-30.2% (inactive)
same,inhibition,[6]; [31],-44.3%
same,inhibition,[6]; [32],-19.3%
same,inhibition,[7]; at 0.5 µM,4.11% (inactive)
same,inhibition,[7]; [33],5.74%
same,inhibition,[7]; [34],11.7%
same,inhibition,[8]; at 0.5 µM,5.55% (inactive)
same,inhibition,[8]; [35],-30.6%
same,inhibition,[8]; [36],-3.57%
same,inhibition,[9]; at 0.5 µM,-13.4% (inactive)
same,inhibition,[9]; [25],-25.2%
same,inhibition,[9]; [26],54.7%
same,inhibition,[10]; at 0.5 µM,-7.93% (inactive)
same,inhibition,[10]; [37],-9.46%
same,inhibition,[10]; [38],10.2%
same,inhibition,[10]; [39],-23.5%
same,inhibition,[10]; [40],18.2%
same,inhibition,[11]; [41],37.8%
same,inhibition,[11]; at 0.5 µM,9.48% (inactive)
same,inhibition,[11]; [42],66.2%
same,inhibition,[12],31.1% (inactive)
same,inhibition,[12]; [43],34.6%
same,inhibition,[12]; [44],18.5%
same,inhibition,[13]; at 0.5 µM,-9.26% (inactive)
same,inhibition,[13]; [45],-8.48%
same,inhibition,"[13]; cisplatin combination, at 5 µM",42.4%
same,inhibition,[13]; [46],-39.7%
same,inhibition,"[13]; single agent, at 5 µM",71.8%
same,inhibition,[14]; at 0.5 µM,-9.74% (inactive)
same,inhibition,"[14]; cisplatin combo, at 5 µM",41%
same,inhibition,[14]; [47],12.2%
same,inhibition,[14]; [25],-9.58%
same,inhibition,"[14]; single agent, at 5 µM",36.3%
same,inhibition,[15]; at 0.5 µM,33.1% (inactive)
same,inhibition,[15]; [22],24.9%
same,inhibition,[15]; [23],36.2%
same,inhibition,"[15]; single agent, at 0.05 µM",0.931%
same,inhibition,"[15]; single agent, at 5 µM",46.6%
